The list is not random: actives were taken first. Their share in the collection is about 4.1%.
DAX1 inh-1 = DAX1 (NR0B1) inhibitors on StAR promoter, primary screen, cell-based, luminescence, SF-1 (NR5A1), full-length DAX-1; HEK293T StAR-luciferase reporter, SF-1/DAX-1 repression relief; inhibition, % at 6.8 µM; hit rate 1.1% among 370,000;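 active means inhibition above the mean over all tested compounds plus 3 SD, cut at about 3.6% in these data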;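 further: 0% = DAX-1 cells with DMSO and 100% = cells lacking DAX-1 with DMSO; higher inhibition means more luminescence from relief of DAX-1 repression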
hcDAF12 agonist = H. contortus DAF-12 nuclear receptor activators, primary screen, cell-based, luminescence, HEK293, lit1-tk-luc reporter; hit rate 1.4% among 370,000; HEK293 hcDAF-12 lit1-tk-luc reporter; 0% DMSO, 100% Δ7-dafachronic acid; AID 652067, 2013; activation, % at 6.8 µM;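 active means activation above the mean of all tested compounds plus 3 SD, cut at about 5.5% in these data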;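 further: 100% = response to 3 µM Δ7-dafachronic acid high control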
hgDAF12 agonist = H. glycines DAF-12 receptor agonists, primary screen, cell-based, luminescence, HEK293, GAL4 fusion, UAS-luciferase | Nuclear hormone receptor DAF-12 (Heterodera glycines), GAL4 fusion | activation, % at 6.8 µM | HEK293 GAL4-hgDAF12 UAS-luciferase reporter, agonist luminescence; normalized to butyrate control | AID 687014, 2013 | hit rate 1.8% among 370,000;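 active means activation above a cutoff set at the mean of all screened compounds plus 3 SD, cut at about 10% in these data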;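 further: 0% = DMSO wells and 100% = sodium butyrate wells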
ssDAF-12 act = S. stercoralis DAF-12 nuclear receptor activators, primary screen, cell-based, luminescence, HEK293, GRIP1 co-expression, lit1-tk-luc. HEK293 ssDAF-12/GRIP1 lit1-tk-luc reporter; % of 3 µM dafachronic acid response. hit rate 1% among 370,000. activation, % at 6.8 µM;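 active means activation above the mean over all tested compounds plus 3 SD, cut at about 0.9% in these data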;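 further: 0% = DMSO-only wells and 100% = 3 µM delta7-dafachronic acid wells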
DAX1 inh-2 = DAX1 (NR0B1) inhibitors, primary screen, cell-based, HEK293, Gal4-DAX1, luciferase luminescence | Nuclear receptor subfamily 0 group B member 1 (Homo sapiens), P51843 | hit rate 0.99% among 340,000 | inhibition, % at 6.75 µM | HEK293 Gal4-DAX1 luciferase reporter;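 active means inhibition above the mean over all tested compounds plus 3 SD, cut at about 4.2% in these data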;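 further: 0% = DAX1-transfected cells with DMSO and 100% = empty-vector control cells with DMSO; inhibition shows as a rise in luminescence from relieved DAX1 repression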
LXRb hcDAF ctr = LXR agonists, Gal4 luciferase reporter, confirmation, counter-screen for hcDAF-12 agonist project, cell-based, luminescence, HEK293, H. contortus campaign; activation, % at 6.8 µM; shares compounds with hcDAF12 agonist; HEK293 Gal4-LXR tk-luc reporter, 24 h; normalized: DMSO 0%, positive control 100%; 3,400 tested, under 10 active;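 active means mean percent activation of the reporter above a cutoff set as the average over tested compounds plus their standard deviation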
Target sequence (P55055 whole entry, looked up, the tested form may be a part): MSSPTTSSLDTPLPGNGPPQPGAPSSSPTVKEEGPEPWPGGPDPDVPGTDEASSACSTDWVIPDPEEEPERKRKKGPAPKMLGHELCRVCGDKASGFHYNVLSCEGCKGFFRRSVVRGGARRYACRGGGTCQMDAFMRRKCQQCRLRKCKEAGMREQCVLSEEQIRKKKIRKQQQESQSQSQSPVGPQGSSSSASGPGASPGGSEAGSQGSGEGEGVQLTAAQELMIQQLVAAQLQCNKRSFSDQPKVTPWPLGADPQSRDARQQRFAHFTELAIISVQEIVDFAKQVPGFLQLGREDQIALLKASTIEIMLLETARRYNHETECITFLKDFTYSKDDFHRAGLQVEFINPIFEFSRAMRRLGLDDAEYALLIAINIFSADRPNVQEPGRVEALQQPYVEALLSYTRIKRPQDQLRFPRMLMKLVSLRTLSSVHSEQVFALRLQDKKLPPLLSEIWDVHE
hcDAF12 ag = H. contortus DAF-12 receptor agonists, confirmation, cell-based, luminescence, HEK293, lit1-tk-luc, triplicate; hit rate 61% among 3,400; HEK293 hcDAF-12 lit1-tk-luc reporter; % of Δ7-dafachronic acid response; activation, % at 6.8 µM; AID 743032, 2013; shares compounds with hcDAF12 agonist;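 active means mean activation across triplicate tests above the threshold derived from the earlier primary screen, cut at about 5.5% in these data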;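 further: 0% = DMSO only wells and 100% = 3 µM Δ7-dafachronic acid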
Active calls of the source: *.

CC(C)N1CCCCC(NC(=O)COCc2ccccc2)C1=O (stereo not drawn) was read as DAX1 inh-1 0, hcDAF12 agonist -1, hgDAF12 agonist -3 and ssDAF-12 act 0.
Cc1ccc(OC(=O)c2oc3ccc(F)cc3c2C)c(C)c1 was read as DAX1 inh-1 0, hcDAF12 agonist 8.1*, hgDAF12 agonist 11*, ssDAF-12 act 1, DAX1 inh-2 1, LXRb hcDAF ctr 0 and hcDAF12 ag 3.
For c1ccc(-c2ccc(-c3ccccn3)nn2)nc1 the results were DAX1 inh-1 3, hcDAF12 agonist 6.9*, hgDAF12 agonist 7, ssDAF-12 act -1, LXRb hcDAF ctr 1 and hcDAF12 ag 8.7*.
For COc1ccccc1C1CC(c2cccs2)=NN1C(=O)CCC(=O)O (stereo not drawn) the results were DAX1 inh-1 0, hcDAF12 agonist 7.0*, hgDAF12 agonist 8, ssDAF-12 act 0, DAX1 inh-2 -1, LXRb hcDAF ctr 0 and hcDAF12 ag 3.
For O=C(Nc1nc(-c2cccc(Br)c2)cs1)Oc1ccccc1 the results were DAX1 inh-1 0, hcDAF12 agonist 4, hgDAF12 agonist 4, ssDAF-12 act -1 and DAX1 inh-2 1.
`CCC[C@H]1[C@@H](NC(=O)c2cccc(C(F)(F)F)c2)CC[C@@]23CCCN2C(=O)CCC[C@@H]13` gave hcDAF12 agonist -2, hgDAF12 agonist -1 and ssDAF-12 act -1.
CN(CCOC(=O)c1cc2ccccc2o1)C1CN(Cc2cn(Cc3ccccc3F)nn2)S(=O)(=O)C1 (stereo not drawn) was read as DAX1 inh-1 1, hcDAF12 agonist -1, hgDAF12 agonist -2 and ssDAF-12 act -1.
`Cc1ccc(S(=O)(=O)N(C)CC(=O)N2CCCCCCC2)cc1` gave DAX1 inh-1 -1, hcDAF12 agonist 0, hgDAF12 agonist 0, ssDAF-12 act -1 and DAX1 inh-2 -2.
COc1ccc(CN(C(=O)c2cc3ccccc3oc2=O)C2CCS(=O)(=O)C2)cc1OC (stereo not drawn) was read as DAX1 inh-1 1, hcDAF12 agonist 10*, hgDAF12 agonist 10, ssDAF-12 act 0, DAX1 inh-2 0, LXRb hcDAF ctr 1 and hcDAF12 ag 3.
Oc1c(C=Nc2ccccc2Cl)[nH]c2ccccc12 was read as DAX1 inh-1 2, hcDAF12 agonist 15*, hgDAF12 agonist 14*, ssDAF-12 act 1.1*, DAX1 inh-2 2, LXRb hcDAF ctr 1 and hcDAF12 ag 8.9*.
Oc1csc(Cc2nc(-c3ccc(-c4ccccc4)cc3)cs2)n1 was read as DAX1 inh-1 2, hcDAF12 agonist 4, hgDAF12 agonist 2, ssDAF-12 act 0 and DAX1 inh-2 0.
Fc1ccc(C2Nc3cccc4cccc(c34)N2)cc1 was read as DAX1 inh-1 -1, hcDAF12 agonist 7.1*, hgDAF12 agonist 4, ssDAF-12 act 0, DAX1 inh-2 1, LXRb hcDAF ctr 0 and hcDAF12 ag 3.
For COc1ccc(-c2nc(SCc3ccccc3)n(C(=O)c3ccco3)n2)cc1 the results were DAX1 inh-1 0, hcDAF12 agonist -1, hgDAF12 agonist 3, ssDAF-12 act -1 and DAX1 inh-2 1.
Screening COc1ccccc1-c1nnc(SCC(=O)N2CCCC2)o1 returned DAX1 inh-1 1, hcDAF12 agonist 6.7*, hgDAF12 agonist 1, ssDAF-12 act 1.4*, DAX1 inh-2 3, LXRb hcDAF ctr 0 and hcDAF12 ag 9.1*.
COCCNC(=O)c1cc2c(-c3ccc(Cl)cc3)nn(C)c2s1 was read as DAX1 inh-1 -1, hcDAF12 agonist 6.8*, hgDAF12 agonist 3, ssDAF-12 act -1, DAX1 inh-2 0, LXRb hcDAF ctr 0 and hcDAF12 ag 3.
Screening Cc1ccc(-c2nc3cc(C)ccc3o2)cc1 returned DAX1 inh-1 3, hcDAF12 agonist 11*, hgDAF12 agonist 12*, ssDAF-12 act 1.7*, DAX1 inh-2 3, LXRb hcDAF ctr 2 and hcDAF12 ag 21*.
N/C(=N\OC(=O)/C=C/c1ccccc1)c1ccncc1 was read as DAX1 inh-1 1, hcDAF12 agonist 1, hgDAF12 agonist 7, ssDAF-12 act -1 and DAX1 inh-2 3.
Screening O=C(CCc1ccccc1)N[C@H]1[C@@H](OC(=O)c2cnccn2)CCC[C@@]12C(=O)N(Cc1ccccc1)c1ccccc12 returned DAX1 inh-1 -1, hcDAF12 agonist 4, hgDAF12 agonist 2 and ssDAF-12 act -2.
For CC(C)c1ccc(-c2cc(C(=O)NN3CCN(C)CC3)c3ccccc3n2)cc1 the results were DAX1 inh-1 2, hcDAF12 agonist 7.3*, hgDAF12 agonist 9, ssDAF-12 act 1, DAX1 inh-2 -2, LXRb hcDAF ctr 0 and hcDAF12 ag 6.0*.
C/C(=N\NC(=O)c1ccccc1NC(=O)c1ccc(Cl)cc1)c1ccncc1 was read as DAX1 inh-1 3, hcDAF12 agonist 11*, hgDAF12 agonist 9, ssDAF-12 act 0, DAX1 inh-2 -3, LXRb hcDAF ctr 1 and hcDAF12 ag 5.8*.
For S=c1nc(-c2ccc(Br)cc2)[nH]c2ccccc12 the results were DAX1 inh-1 1, hcDAF12 agonist 7.3*, hgDAF12 agonist 0, ssDAF-12 act 1, DAX1 inh-2 1, LXRb hcDAF ctr 0 and hcDAF12 ag 9.0*.
`COc1ccc(OC)c(S(=O)(=O)N2CCCCC2C(=O)N2CCN(CCO)CC2)c1` (stereo not drawn) gave DAX1 inh-1 0, hcDAF12 agonist -2, hgDAF12 agonist 2 and ssDAF-12 act -1.
For CNc1nc(-c2ccccc2)[n+](-c2ccc(C)cc2)s1 the results were DAX1 inh-1 2, hcDAF12 agonist 11*, hgDAF12 agonist 8, ssDAF-12 act 1.1*, DAX1 inh-2 -2, LXRb hcDAF ctr 0 and hcDAF12 ag 0.
For OCCCNc1ncnc2c1cnn2-c1ccc(Cl)cc1 the results were DAX1 inh-1 2, hcDAF12 agonist 7.4*, hgDAF12 agonist 9, ssDAF-12 act 0, DAX1 inh-2 0, LXRb hcDAF ctr 1 and hcDAF12 ag 4.

Screening data deposited in PubChem by The Scripps Research Institute Molecular Screening Center.
